How the values were obtained:
RIVA [1] = assay: growth inhibition by drug alone (1 - RLU/untreated control) (fraction); higher = stronger inhibition; conditions: 177Lu-lilotomab satetraxetan 0 ug/ml
Method in brief: (§1)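 With or without 18 h pretreatment by a radiolabelled anti-CD37 antibody conjugate (~600 MBq/mg; 0.5 µg/ml RIVA, 1 µg/ml U-2932), RIVA and U-2932 cells were washed and plated at 3,000 cells/well. Pre-printed compound doses were 10/100 nM for RIVA and 10/1,000 nM for U-2932. Growth inhibition uses RealTime-Glo RLU relative to the untreated no-drug wells. The calculation is 1 − RLU/mean of 48 such wells per plate, with reads daily from day 3 after 1 h at 37°C.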

U-2932 [2] = assay: growth inhibition by drug plus 177Lu-lilotomab satetraxetan (1 - RLU/untreated control) (fraction); higher = stronger inhibition; conditions: 177Lu-lilotomab satetraxetan 1 ug/ml
Method in brief: as §1

RIVA [3] = assay: as above; conditions: 177Lu-lilotomab satetraxetan 0.5 ug/ml
Method in brief: as §1

U-2932 [4] = assay: growth inhibition by drug alone (1 - RLU/untreated control) (fraction); higher = stronger inhibition; conditions: 177Lu-lilotomab satetraxetan 0 ug/ml
Method in brief: as §1

Row | SMILES | growth inhibition by drug alone (RIVA [1]; 10 nM, time (day): 3) | growth inhibition by drug alone (RIVA [1]; 10 nM, time (day): 4) | growth inhibition by drug alone (RIVA [1]; 10 nM, time (day): 5) | growth inhibition by drug alone (RIVA [1]; 10 nM, time (day): 6) | growth inhibition by drug alone (RIVA [1]; 100 nM, time (day): 3) | growth inhibition by drug alone (RIVA [1]; 100 nM, time (day): 4) | growth inhibition by drug alone (RIVA [1]; 100 nM, time (day): 5) | growth inhibition by drug alone (RIVA [1]; 100 nM, time (day): 6) | growth inhibition by drug plus 177Lu-lilotomab satetraxetan (U-2932 [2]; 10 nM, time (day): 3) | growth inhibition by drug plus 177Lu-lilotomab satetraxetan (U-2932 [2]; 10 nM, time (day): 4) | growth inhibition by drug plus 177Lu-lilotomab satetraxetan (U-2932 [2]; 10 nM, time (day): 5) | growth inhibition by drug plus 177Lu-lilotomab satetraxetan (U-2932 [2]; 10 nM, time (day): 6) | growth inhibition by drug plus 177Lu-lilotomab satetraxetan (U-2932 [2]; 1000 nM, time (day): 3) | growth inhibition by drug plus 177Lu-lilotomab satetraxetan (U-2932 [2]; 1000 nM, time (day): 4) | growth inhibition by drug plus 177Lu-lilotomab satetraxetan (U-2932 [2]; 1000 nM, time (day): 5) | growth inhibition by drug plus 177Lu-lilotomab satetraxetan (U-2932 [2]; 1000 nM, time (day): 6) | growth inhibition by drug plus 177Lu-lilotomab satetraxetan (RIVA [3]; 10 nM, time (day): 3) | growth inhibition by drug plus 177Lu-lilotomab satetraxetan (RIVA [3]; 10 nM, time (day): 4) | growth inhibition by drug plus 177Lu-lilotomab satetraxetan (RIVA [3]; 10 nM, time (day): 5) | growth inhibition by drug plus 177Lu-lilotomab satetraxetan (RIVA [3]; 10 nM, time (day): 6) | growth inhibition by drug plus 177Lu-lilotomab satetraxetan (RIVA [3]; 100 nM, time (day): 3) | growth inhibition by drug plus 177Lu-lilotomab satetraxetan (RIVA [3]; 100 nM, time (day): 4) | growth inhibition by drug plus 177Lu-lilotomab satetraxetan (RIVA [3]; 100 nM, time (day): 5) | growth inhibition by drug plus 177Lu-lilotomab satetraxetan (RIVA [3]; 100 nM, time (day): 6) | growth inhibition by drug alone (U-2932 [4]; 10 nM, time (day): 3) | growth inhibition by drug alone (U-2932 [4]; 10 nM, time (day): 4) | growth inhibition by drug alone (U-2932 [4]; 10 nM, time (day): 5) | growth inhibition by drug alone (U-2932 [4]; 10 nM, time (day): 6) | growth inhibition by drug alone (U-2932 [4]; 1000 nM, time (day): 3) | growth inhibition by drug alone (U-2932 [4]; 1000 nM, time (day): 4) | growth inhibition by drug alone (U-2932 [4]; 1000 nM, time (day): 5) | growth inhibition by drug alone (U-2932 [4]; 1000 nM, time (day): 6)
1 | O=c1[nH]cc(F)c(=O)[nH]1 [Adrucil (Fluorouracil)] | -0.0691 | -0.144 | -0.384 | -0.72 | -0.6 | -0.481 | -0.493 | -0.619 | -0.0549 | 0.00352 | 0.0517 | 0.0335 | 0.0514 | 0.0854 | 0.184 | 0.275 | 0.421 | 0.521 | 0.54 | 0.555 | 0.398 | 0.483 | 0.493 | 0.512 | – | – | – | – | – | – | – | –
2 | NC(=O)Nc1sc(-c2ccc(F)cc2)cc1C(N)=O | -0.0481 | -0.0689 | -0.274 | -0.781 | -0.446 | -0.283 | -0.285 | -0.444 | 0.0182 | 0.0728 | 0.0938 | 0.118 | 0.334 | 0.356 | 0.397 | 0.502 | 0.484 | 0.574 | 0.584 | 0.586 | 0.259 | 0.411 | 0.413 | 0.434 | – | – | – | – | – | – | – | –
3 | Cc1csc(-c2nnc(Nc3ccc(Oc4ncccc4-c4ccnc(N)n4)cc3)c3ccccc23)c1 | 0.0279 | -0.0253 | 0.0704 | 0.206 | -0.211 | -0.208 | -0.145 | -0.0126 | 0.0788 | 0.121 | 0.207 | 0.449 | 0.271 | 0.306 | 0.344 | 0.538 | 0.482 | 0.52 | 0.572 | 0.659 | 0.496 | 0.552 | 0.581 | 0.676 | – | – | – | – | – | – | – | –
4 | Cc1cc(O)c2c(c1)C(=O)c1cccc(O)c1C2=O [Chrysophanic acid (Chrysophanol)] | -0.266 | -0.269 | -0.305 | -0.322 | -0.0635 | -0.135 | -0.0963 | -0.115 | -0.0546 | -0.0035 | 0.0467 | 0.1 | -0.0941 | -0.0464 | -0.00693 | 0.13 | – | – | – | – | – | – | – | – | -0.0586 | -0.0671 | -0.0488 | 0.0657 | -0.0803 | -0.0522 | -0.0654 | 0.0406
5 | CCN(CC)C(=S)SSC(=S)N(CC)CC [Disulfiram (Antabuse)] | -0.0278 | -0.1 | -0.147 | -0.282 | -0.227 | -0.194 | -0.203 | -0.423 | 0.000112 | 0.0295 | 0.0516 | 0.0837 | 0.981 | 0.983 | 0.982 | 0.983 | 0.402 | 0.529 | 0.548 | 0.549 | 0.209 | 0.379 | 0.394 | 0.386 | – | – | – | – | – | – | – | –
6 | CN(C)CCOc1ccc(-c2nc(-c3ccncc3)c(-c3ccc4c(c3)CC/C4=N\O)[nH]2)cc1 | -0.226 | -0.183 | -0.167 | -0.14 | -0.788 | -0.651 | -0.644 | -0.615 | -0.0652 | -0.0236 | 0.0668 | 0.196 | 0.124 | 0.0207 | 0.0638 | 0.259 | 0.358 | 0.494 | 0.536 | 0.556 | -0.0096 | 0.315 | 0.378 | 0.441 | – | – | – | – | – | – | – | –
7 | CCN(CC)CCCCNc1ncc2cc(-c3cc(OC)cc(OC)c3)c(NC(=O)NC(C)(C)C)nc2n1 | -0.21 | -0.246 | -0.227 | -0.211 | -0.356 | -0.38 | -0.379 | -0.398 | -0.0428 | 0.00417 | 0.0568 | 0.152 | -0.156 | -0.0951 | -0.0251 | 0.158 | 0.539 | 0.564 | 0.587 | 0.597 | 0.393 | 0.447 | 0.445 | 0.439 | – | – | – | – | – | – | – | –
8 | CCC(C)(C)C(=O)O[C@H]1C[C@@H](C)C=C2C=C[C@H](C)[C@H](CC[C@@H]3C[C@@H](O)CC(=O)O3)[C@H]21 [Simvastatin (Zocor)] | -0.198 | -0.217 | -0.225 | -0.276 | -0.024 | -0.0809 | -0.115 | -0.175 | -0.0665 | -0.0212 | -0.00846 | 0.124 | -0.0261 | -0.0186 | -0.0188 | 0.0898 | 0.493 | 0.554 | 0.575 | 0.582 | 0.469 | 0.494 | 0.501 | 0.48 | – | – | – | – | – | – | – | –
9 | Cc1ccc([N+](=O)[O-])cc1S(=O)(=O)N(C)/N=C/c1cnc2ccc(Br)cn12 | 0.193 | 0.193 | 0.103 | -0.15 | 0.507 | 0.599 | 0.585 | 0.539 | 0.346 | 0.371 | 0.418 | 0.47 | 0.969 | 0.975 | 0.981 | 0.985 | 0.675 | 0.726 | 0.736 | 0.726 | 0.775 | 0.854 | 0.868 | 0.889 | – | – | – | – | – | – | – | –

Reference: the supplement of paper PMC6897291
